# About 83,000 compounds went through this panel and 20% of them were active in at least one assay; those are over-represented in the sample as a whole.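 Single-dose data. Exposure time 48 hours. Values below 10 considered active.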 Values without a mark were called inactive. The source made the active and inactive calls.
# What was measured:
# Assay in all cases: NCI-60 one-dose screen, 48 h (100 = growth as untreated, 0 = no growth, -100 = all killed)
# [1] = test system: HCT-15 colon; settings: 10 µM unless noted
# [2] = test system: HT29 colon; settings: 10 µM unless noted
# [3] = test system: SNB-75 CNS; settings: 10 µM unless noted
# [4] = test system: SNB-19 CNS; settings: 10 µM unless noted
# [5] = test system: U251 CNS; settings: 10 µM unless noted
# [6] = test system: PC-3 prostate; settings: 10 µM unless noted
# [7] = test system: SK-MEL-5 melanoma; settings: 10 µM unless noted
# [8] = test system: UACC-62 melanoma; settings: 10 µM unless noted
# [9] = test system: LOX IMVI melanoma; settings: 10 µM unless noted
# [10] = test system: SK-MEL-28 melanoma; settings: 10 µM unless noted
# [11] = test system: SK-MEL-2 melanoma; settings: 10 µM
# [12] = test system: EKVX NSCLC; settings: 10 µM unless noted
# [13] = test system: SN12C renal; settings: 10 µM unless noted
# [14] = test system: UO-31 renal; settings: 10 µM unless noted
# [15] = test system: TK-10 renal; settings: 10 µM unless noted
# [16] = test system: CAKI-1 renal; settings: 10 µM unless noted
# [17] = test system: CCRF-CEM leukemia; settings: 10 µM unless noted
# [18] = test system: MOLT-4 leukemia; settings: 10 µM unless noted
# [19] = test system: ACHN renal; settings: 10 µM unless noted
# [20] = test system: A498 renal; settings: 10 µM unless noted
Structure (SMILES),growth [1],growth [2],growth [3],growth [4],growth [5],growth [6],growth [7],growth [8],growth [9],growth [10],growth [11],growth [12],growth [13],growth [14],growth [15],growth [16],growth [17],growth [18],growth [19],growth [20]
CCCCCCC1(/C=N/NC(N)=O)NC(=O)NC1=O (configuration not stated),98.3%,76.9%,82.2%,105%,94.3%,91.8%,96.9%,99%,97.4%,106%,98.8%,91.8%,105%,87.2%,99.1%,91.7%,102%,101%,,
COc1cc2c(cc1OCCCCN1CCN(CC(=O)Nc3ccc(Cl)cc3C(=O)c3ccccc3Cl)CC1)N=CC1CCCN1C2=O (configuration not stated),-65.6% (active),-61.4% (active),-84.7% (active),-57.3% (active),-88.4% (active),-98.6% (active),-92.6% (active),-85.1% (active),-84.4% (active),-86% (active),-67.5% (active),-79% (active),-81.1% (active),,-90.1% (active),-89.8% (active),-59.8% (active),-44.7% (active),-92.4% (active),-97.2% (active)
c1ccc2c(c1)CCN(NCCN1CCCC1)C2,105%,101%,70.9%,107%,94.3%,64.6%,104%,98.6%,90.1%,109%,91.5%,86.4%,94.8%,,96.6%,,79.3%,99.4%,89%,87.7%
CSc1nc2ncnc(SC)c2[nH]1,110%,89.6%,86.8%,116%,83.9%,91.6%,106%,110%,99.3%,107%,99.4%,94%,100%,82%,99.8%,90.9%,105%,98.9%,,
COc1cc2c3c(c1)nc(C)n3CCC2,98.2%,97.2%,83.4%,101%,91.9%,90.1%,97.4%,100%,92.7%,106%,100%,95.5%,99.6%,,99%,,93.2%,98.4%,108%,100%
Nc1nc(=S)c2ncn(C3OC(COC(=O)c4ccc(Cl)cc4)C(OC(=O)c4ccc(Cl)cc4)C3OC(=O)c3ccc(Cl)cc3)c2[nH]1 (configuration not stated),95.5%,87.9%,76.7%,86.9%,38%,84.9%,65.7%,94.1%,90.5%,82.4%,94.5%,71.4%,92.7%,,91.3%,,12.7%,65.1%,98.2%,75%
CCc1nc2ccc(Cc3ccc(C(=O)NO)cc3)cc2c(=O)n1CCc1ccccc1,-43.2% (active),-40.8% (active),-20.8% (active),-44.9% (active),-71.4% (active),-66.5% (active),-65.6% (active),-57.7% (active),-76.2% (active),-36% (active),-33.4% (active),-23.3% (active),-20.5% (active),-63.4% (active),-29.7% (active),-37% (active),2.95% (active),-18.7% (active),,-75.9% (active)
Clc1nc(Cl)c2ncn(C/C=C\Cn3cnc4c(Cl)nc(Cl)nc43)c2n1,-44.7% (active),-65.9% (active),-25.7% (active),9.97% (active),-56.5% (active),-57.6% (active),-81.5% (active),-72.7% (active),-80.1% (active),-19% (active),23.5%,-68% (active),-11.3% (active),,-45.6% (active),-97.2% (active),-73.4% (active),-55.4% (active),-94.5% (active),-18.2% (active)
ClCc1ccc(-c2ccc(Cn3cnc4nc(Cl)nc(Cl)c43)cc2)cc1,-5.13% (active),-8.13% (active),-2.49% (active),6.84% (active),-69.9% (active),-9.15% (active),-85.1% (active),-20.5% (active),-82.6% (active),1.02% (active),65.8%,82.7%,-29.8% (active),,-28.4% (active),-93.6% (active),-48.5% (active),-42.5% (active),5.65% (active),
COc1cnc2c(c1)C(=O)c1c-2n(CCCNC2=NCCS2)c(=O)c2cc(Cl)ccc12,-69.2% (active),-82.7% (active),57.9%,-29.7% (active),-89.7% (active),20.5%,39.4%,-76.6% (active),-90.5% (active),90.8%,90.5%,-35.8% (active),,-80.6% (active),-17.7% (active),-91.8% (active),-23% (active),-41.5% (active),-91.8% (active),-13% (active)
Cc1ccccc1Nc1nc2nonc2nc1Nc1cccc(C)c1C,44.8%,46.9%,75.8%,52.7%,29.9%,42.2%,5.63% (active),22.8%,54%,79.7%,24.9%,27.2%,,51.4%,56.4%,48.9%,50.6%,53.5%,52.6%,
CC(C)=CCc1cc2c(cc1O)C1=C(C(=O)C3=C(C1=O)S(=O)(=O)CCN3)C(C=C(C)C)O2 (configuration not stated),-11.5% (active),-30.5% (active),-81.1% (active),-91.1% (active),-81.3% (active),10.2%,-99.5% (active),-32.3% (active),-65.8% (active),-75.9% (active),-53.9% (active),-26.1% (active),,-2.94% (active),7.58% (active),,1.85% (active),-38.2% (active),-22.1% (active),-70% (active)
Cc1cccc(NC(=O)[C@@H]2c3ccccc3C(=O)N(c3ccc(Cl)cc3)[C@H]2c2ccc(Cl)cc2)n1,26.1%,11%,68.5%,67.5%,43.1%,17.1%,33.1%,44.1%,80.3%,69.2%,56.6%,37.2%,,37.6%,69.6%,55.6%,73.2%,35.9%,52%,
Nc1c2c(c(O)c3c1=C(CO)C=N3)=NCCS2=O (configuration not stated),4.65% (active),-27.4% (active),-45.3% (active),-93.6% (active),-89.8% (active),8% (active),-100% (active),-56.4% (active),-93.4% (active),-17.4% (active),-51.3% (active),-43.1% (active),-33.2% (active),,117%,,4.74% (active),-33.8% (active),-18.8% (active),-45.6% (active)
Cc1ccc(N=C2CSc3nnc(-c4csc5c4CCCC5)n3N2)cc1,22.9%,7.38% (active),56.9%,35.7%,23%,27.9%,19%,40.2%,46.3%,63.2%,61.6%,41.9%,48.5%,,78.9%,,16.8%,23.2%,52%,12.1%
COc1c(C(NC(=O)c2ccccc2)c2sccc2C)cc(Cl)c2cccnc12 (configuration not stated),101%,94.1%,88.4%,118%,88.6%,83.2%,98.4%,93%,98.1%,114%,108%,100%,94.1%,89.9%,98.4%,95.4%,83.9%,85.7%,,

# Source: PubChem BioAssay (NCI)
